From PubChem BioAssay AID1159580 (chemical genetic matrix, 2015)
Among all 5,500 compounds or so, about 2,000 (36%) were called active. Roughly 18% stayed inconclusive and do not appear here. Cut-off read from the data, not from the text of the source: active = normalized growth mostly below about 0.91 (no sharp cut-off); inconclusive = no clear call, values can overlap the other calls; inactive = mostly above about 0.92. This is one part of the list.

Experiment: chemical genetic growth profiling, strain panel (AID 1159580);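 note: tested at 20 µM; growth read once vehicle control cultures reached saturation at 30 °C; 1 = growth at the plate median or of vehicle wells; lower values mean less growth of the strain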
Details: S. cerevisiae deletion strains, growth OD

Measured: normalized growth

CC(=O)O[C@@H]1CC2C(C)(C)[C@H](O)CC[C@]2(C)C2CC[C@@]3(C)[C@H](c4ccoc4)OC(=O)[C@H]4O[C@]43[C@@]21C (stereo partly specified)
inactive: locus YAL013W, strain DEP1, stronger effect = lower value 1.01 | locus YBR021W, strain FUR4, stronger effect = lower value 0.971 | locus YBR229C, strain ROT2, stronger effect = lower value 0.996 | locus YCL029C, strain bik1, stronger effect = lower value 0.997 | locus YDL035C, strain GPR1, stronger effect = lower value 0.983 | locus YDL074C, strain BRE1, stronger effect = lower value 0.994 | locus YDL101C, strain DUN1, stronger effect = lower value 1.02 | locus YDL134C, strain PPH21, stronger effect = lower value 0.982 | locus YDL185W, strain tfp1, stronger effect = lower value 1.02 | locus YDL192W, strain arf1, stronger effect = lower value 0.999 | locus YDR101C, strain arx1, stronger effect = lower value 0.993 | locus YDR150W, strain NUM1, stronger effect = lower value 1 | locus YDR162C, strain NBP2, stronger effect = lower value 1.01 | locus YDR318W, strain mcm21, stronger effect = lower value 1.02 | locus YDR388W, stronger effect = lower value 1.01 | locus YDR502C, strain sam2, stronger effect = lower value 1.02 | locus YEL061C, strain CIN8, stronger effect = lower value 1.01 | locus YER110C, stronger effect = lower value 1.03 | locus YER155C, strain BEM2, stronger effect = lower value 1.01 | locus YER167W, strain BCK2, stronger effect = lower value 1.01 | locus YGL078C, strain dbp3, stronger effect = lower value 1.04 | locus YGL086W, strain mad1, stronger effect = lower value 1.02 | locus YGL248W, strain PDE1, stronger effect = lower value 1.02 | locus YGR078C, strain PAC10, stronger effect = lower value 1.05 | locus YGR135W, strain pre9, stronger effect = lower value 1.06 | locus YGR252W, strain gcn5, stronger effect = lower value 1.03 | locus YHR030C, strain SLT2, stronger effect = lower value 1.01 | locus YHR079C, strain IRE1 (second series), stronger effect = lower value 1.01 | locus YHR094C, strain hxt1, stronger effect = lower value 1.01 | locus YHR129C, strain ARP1, stronger effect = lower value 1 | locus YHR200W, strain rpn10, stronger effect = lower value 1.01 | locus YIL066C, strain RNR3, stronger effect = lower value 0.984 | locus YIL073C, strain SPO22, stronger effect = lower value 1.03 | locus YIL125W, strain kgd1, stronger effect = lower value 1.01 | locus YIR030C, strain dcg1, stronger effect = lower value 1.01 | locus YJL095W, strain BCK1, stronger effect = lower value 1.03 | locus YJL134W, strain LCB3, stronger effect = lower value 1.01 | locus YJL168C, strain set2, stronger effect = lower value 1.02 | locus YJL187C, strain SWE1 (second series), stronger effect = lower value 1.03 | locus YKL009W, strain mrt4, stronger effect = lower value 0.996 | locus YKL068W, stronger effect = lower value 0.996 | locus YKL085W, strain MDH1 (second series), stronger effect = lower value 1.01 | locus YKL085W, strain MDH1, stronger effect = lower value 1.01 | locus YKR001C, strain vps1, stronger effect = lower value 1.01 | locus YLR039C, strain RIC1, stronger effect = lower value 1.07 | locus YLR058C, strain SHM2, stronger effect = lower value 1.01 | locus YLR102C, strain apc9, stronger effect = lower value 1.01 | locus YLR262C, strain YPT6, stronger effect = lower value 1.13 | locus YLR268W, strain sec22, stronger effect = lower value 0.975 | locus YLR342W, strain FKS1 (second series), stronger effect = lower value 1.02 | locus YLR371W, strain rom2, stronger effect = lower value 1.01 | locus YLR418C, strain cdc73, stronger effect = lower value 1.02 | locus YML016C, strain PPZ1, stronger effect = lower value 1.01 | locus YML032C, strain rad52, stronger effect = lower value 0.978 | locus YML124C, strain tub3, stronger effect = lower value 1.02 | locus YMR078C, strain ctf18, stronger effect = lower value 1.01 | locus YMR223W, strain ubp8, stronger effect = lower value 1 | locus YMR307W, strain GAS1, stronger effect = lower value 1.09 | locus YNL067W, strain RPL9B, stronger effect = lower value 1.04 | locus YNL153C, strain GIM3, stronger effect = lower value 1.04 | locus YNL233W, strain BNI4, stronger effect = lower value 1.02 | locus YNL250W, strain rad50, stronger effect = lower value 1.04 | locus YNL271C, strain bni1, stronger effect = lower value 1.03 | locus YNL298W, strain CLA4, stronger effect = lower value 1.01 | locus YNL307C, strain MCK1, stronger effect = lower value 1.02 | locus YNR052C, strain pop2, stronger effect = lower value 1.04 | locus YOL006C, strain TOP1, stronger effect = lower value 1.01 | locus YOL012C, strain htz1 0.714 | locus YOL147C, strain pex11, stronger effect = lower value 1.01 | locus YOR061W, strain CKA2, stronger effect = lower value 1 | locus YOR069W, strain VPS5, stronger effect = lower value 1.01 | locus YOR136W, strain idh2, stronger effect = lower value 1.01 | locus YOR144C, strain elg1, stronger effect = lower value 1.01 | locus YOR184W, strain ser1, stronger effect = lower value 0.993 | locus YOR316C, strain cot1, stronger effect = lower value 1.02 | locus YPL241C, strain CIN2, stronger effect = lower value 1.01 | locus YPR119W, strain clb2, stronger effect = lower value 1.01 | locus YPR141C, strain kar3, stronger effect = lower value 1 | locus YPR163C, strain tif3, stronger effect = lower value 1.02 | locus YPR167C, strain met16, stronger effect = lower value 1.02 | strain wtn01, stronger effect = lower value 0.984
